Assay results published in PubChem BioAssay AID1159580 (chemical genetic matrix, 2015).
The whole screen tested about 5,500 compounds, of which about 2,000 (36%) were called active. Not shown: some 18% with an inconclusive outcome. No stated cut-off is given here; in the data, active means normalized growth mostly below about 0.91 (no sharp cut-off); inconclusive means no clear call, values can overlap the other calls; inactive means mostly above about 0.92. Some of the results follow.

Experiment: chemical genetic growth profiling, strain panel (AID 1159580);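 further: tested at 20 µM; growth read once vehicle control cultures reached saturation at 30 °C; 1 = growth at the plate median or of vehicle wells; lower values mean less growth of the strain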
Conditions: growth OD

Measured: normalized growth

COc1ccc(CCC(=O)c2c(O)cc(O[C@@H]3O[C@H](CO)C(O)[C@H](O)C3O[C@@H]3O[C@@H](C)[C@H](O)[C@@H](O)[C@H]3O)cc2O)cc1O (some centres not stated)
inactive: S. cerevisiae deletion strains, locus YJR075W, strain HOC1, hits give low values 0.996 | S. cerevisiae deletion strains, locus YKL009W, strain mrt4, hits give low values 1 | S. cerevisiae deletion strains, locus YKL068W, hits give low values 0.972 | S. cerevisiae deletion strains, locus YKL085W, strain MDH1 (second series), hits give low values 0.982 | S. cerevisiae deletion strains, locus YKL085W, strain MDH1, hits give low values 0.982 | S. cerevisiae deletion strains, locus YKL160W, strain elf1, hits give low values 1 | S. cerevisiae deletion strains, locus YKL190W, strain CNB1, hits give low values 0.999 | S. cerevisiae deletion strains, locus YKR001C, strain vps1, hits give low values 0.989 | S. cerevisiae deletion strains, locus YKR026C, strain gcn3, hits give low values 1.02 | S. cerevisiae deletion strains, locus YKR091W, strain srl3, hits give low values 1.01 | S. cerevisiae deletion strains, locus YLL001W, strain dnm1, hits give low values 1 | S. cerevisiae deletion strains, locus YLL026W, hits give low values 1.02 | S. cerevisiae deletion strains, locus YLL041C, strain sdh2, hits give low values 1.02 | S. cerevisiae deletion strains, locus YLR027C, strain aat2, hits give low values 1 | S. cerevisiae deletion strains, locus YLR039C, strain RIC1, hits give low values 0.982 | S. cerevisiae deletion strains, locus YLR058C, strain SHM2, hits give low values 1 | S. cerevisiae deletion strains, locus YLR102C, strain apc9, hits give low values 0.973 | S. cerevisiae deletion strains, locus YLR113W, strain HOG1, hits give low values 0.98 | S. cerevisiae deletion strains, locus YLR221C, strain rsa3, hits give low values 1.04 | S. cerevisiae deletion strains, locus YLR258W, strain gsy2, hits give low values 1.04 | S. cerevisiae deletion strains, locus YLR262C, strain YPT6 (second series), hits give low values 1.05 | S. cerevisiae deletion strains, locus YLR262C, strain YPT6, hits give low values 0.97 | S. cerevisiae deletion strains, locus YLR268W, strain sec22, hits give low values 0.95 | S. cerevisiae deletion strains, locus YLR320W, strain mms22, hits give low values 1.06 | S. cerevisiae deletion strains, locus YLR330W, strain CHS5, hits give low values 0.993 | S. cerevisiae deletion strains, locus YLR342W, strain FKS1 (second series), hits give low values 1.06 | S. cerevisiae deletion strains, locus YLR342W, strain FKS1, hits give low values 1.02 | S. cerevisiae deletion strains, locus YLR357W, strain rsc2, hits give low values 1.01 | S. cerevisiae deletion strains, locus YLR370C, strain arc18, hits give low values 1.01 | S. cerevisiae deletion strains, locus YLR371W, strain rom2, hits give low values 0.983 | S. cerevisiae deletion strains, locus YLR384C, strain iki3, hits give low values 1.04 | S. cerevisiae deletion strains, locus YLR418C, strain cdc73, hits give low values 0.985 | S. cerevisiae deletion strains, locus YML016C, strain PPZ1, hits give low values 1.01 | S. cerevisiae deletion strains, locus YML032C, strain rad52, hits give low values 0.966 | S. cerevisiae deletion strains, locus YML120C, strain ndi1, hits give low values 1.01 | S. cerevisiae deletion strains, locus YML124C, strain tub3, hits give low values 0.984 | S. cerevisiae deletion strains, locus YMR058W, strain fet3, hits give low values 1.03 | S. cerevisiae deletion strains, locus YMR078C, strain ctf18, hits give low values 0.989 | S. cerevisiae deletion strains, locus YMR125W, strain sto1, hits give low values 1.01 | S. cerevisiae deletion strains, locus YMR129W, hits give low values 1.02 | S. cerevisiae deletion strains, locus YMR205C, strain PFK2, hits give low values 1.02 | S. cerevisiae deletion strains, locus YMR223W, strain ubp8, hits give low values 1.01 | S. cerevisiae deletion strains, locus YMR231W, strain pep5, hits give low values 0.995 | S. cerevisiae deletion strains, locus YMR263W, strain SAP30, hits give low values 0.989 | S. cerevisiae deletion strains, locus YMR307W, strain GAS1, hits give low values 1.04 | S. cerevisiae deletion strains, locus YNL067W, strain RPL9B, hits give low values 0.989 | S. cerevisiae deletion strains, locus YNL071W, strain lat1, hits give low values 1.01 | S. cerevisiae deletion strains, locus YNL128W, strain TEP1, hits give low values 0.989 | S. cerevisiae deletion strains, locus YNL153C, strain GIM3, hits give low values 0.988 | S. cerevisiae deletion strains, locus YNL183C, strain NPR1, hits give low values 0.899 | S. cerevisiae deletion strains, locus YNL209W, strain ssb2, hits give low values 1.01 | S. cerevisiae deletion strains, locus YNL233W, strain BNI4, hits give low values 0.994 | S. cerevisiae deletion strains, locus YNL248C, strain rpa49, hits give low values 1.04 | S. cerevisiae deletion strains, locus YNL250W, strain rad50, hits give low values 0.979 | S. cerevisiae deletion strains, locus YNL271C, strain bni1, hits give low values 0.981 | S. cerevisiae deletion strains, locus YNL298W, strain CLA4, hits give low values 0.984 | S. cerevisiae deletion strains, locus YNL307C, strain MCK1, hits give low values 0.993 | S. cerevisiae deletion strains, locus YNL322C, strain KRE1 (second series), hits give low values 1.01 | S. cerevisiae deletion strains, locus YNL322C, strain KRE1, hits give low values 0.993 | S. cerevisiae deletion strains, locus YNR049C, strain mso1, hits give low values 1.02 | S. cerevisiae deletion strains, locus YNR052C, strain pop2, hits give low values 0.993 | S. cerevisiae deletion strains, locus YOL006C, strain TOP1, hits give low values 0.929 | S. cerevisiae deletion strains, locus YOL012C, strain htz1 1.02 | S. cerevisiae deletion strains, locus YOL147C, strain pex11, hits give low values 0.989 | S. cerevisiae deletion strains, locus YOR001W, strain rrp6, hits give low values 1.05 | S. cerevisiae deletion strains, locus YOR061W, strain CKA2, hits give low values 0.999 | S. cerevisiae deletion strains, locus YOR069W, strain VPS5, hits give low values 1 | S. cerevisiae deletion strains, locus YOR070C, strain gyp1, hits give low values 1 | S. cerevisiae deletion strains, locus YOR080W, strain dia2, hits give low values 1.03 | S. cerevisiae deletion strains, locus YOR083W, strain WHI5, hits give low values 1 | S. cerevisiae deletion strains, locus YOR106W, strain vam3, hits give low values 0.992 | S. cerevisiae deletion strains, locus YOR136W, strain idh2, hits give low values 0.99 | S. cerevisiae deletion strains, locus YOR144C, strain elg1, hits give low values 0.977 | S. cerevisiae deletion strains, locus YOR184W, strain ser1, hits give low values 0.985 | S. cerevisiae deletion strains, locus YOR231W, strain MKK1, hits give low values 0.97 | S. cerevisiae deletion strains, locus YOR265W, strain rbl2, hits give low values 1.02 | S. cerevisiae deletion strains, locus YOR270C, strain vph1, hits give low values 1.07 | S. cerevisiae deletion strains, locus YOR290C, strain snf2, hits give low values 0.965 | S. cerevisiae deletion strains, locus YOR316C, strain cot1, hits give low values 0.967 | S. cerevisiae deletion strains, locus YPL051W, strain arl3, hits give low values 1.02 | S. cerevisiae deletion strains, locus YPL055C, strain LGE1, hits give low values 0.982 | S. cerevisiae deletion strains, locus YPL078C, strain atp4, hits give low values 0.989 | S. cerevisiae deletion strains, locus YPL106C, strain sse1, hits give low values 1.02 | S. cerevisiae deletion strains, locus YPL240C, strain hsp82, hits give low values 1.02 | S. cerevisiae deletion strains, locus YPL241C, strain CIN2, hits give low values 0.993 | S. cerevisiae deletion strains, locus YPL256C, strain CLN2, hits give low values 0.962 | S. cerevisiae deletion strains, locus YPR119W, strain clb2, hits give low values 0.975 | S. cerevisiae deletion strains, locus YPR141C, strain kar3, hits give low values 0.986 | S. cerevisiae deletion strains, locus YPR163C, strain tif3, hits give low values 0.985 | S. cerevisiae deletion strains, locus YPR167C, strain met16, hits give low values 0.97 | S. cerevisiae deletion strains, strain wtn01, hits give low values 1 | S. cerevisiae strains, strain wild type, hits give low values 0.995
